Bioassay records deposited in PubChem by National Center for Advancing Translational Sciences (NCATS).
HCMV inh: inhibitors of human cytomegalovirus; activity change, negative = inhibition, % at 57.5 µM; 4.5% of 410,000 active; HFF cells, HCMV-luciferase reporter, 72 h; hits give low values; in the data active = activity change below about -60%; inconclusive = no clear call, values can overlap the other calls; inactive = above about -39%
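Steps: HFFs plated, 16 h 37C; compounds added; HCMV-luciferase added to MOI 1 PFU/cell; 72 h 37C; OneGlo reagent, 5 min room temperature; luminescence read, normalized to controls.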
Tb PYK inh: inhibitors of Trypanosoma brucei pyruvate kinase | Q57TT1 | TbPYK enzyme, Kinase-Glo Plus ATP luminescence, 45 min | Potency, µM (titrated, usually from 76.8 µM), without a hit: top-dose activity, negative = inhibition, hits mostly inhibitors | 0.12% of 410,000 active | AID 624173; note: potency is the fitted concentration of half-maximal effect; nearly all actives have a fitted effect of over 50% in size
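Enzyme and substrate buffer are dispensed first and compound is pin-transferred. ADP at 130 uM final then starts the reaction, which runs 45 min at room temperature. Detection reagent is added for 10 min before luminescence is imaged.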
LmPK inh: blocks Leishmania mexicana pyruvate kinase activity; purified LmPK, Kinase-Glo ATP luminescence, 1 h; Q27686; 0.37% of 290,000 active; Potency, µM (highest dose often 57.5 µM), inactives show top-dose activity change, negative = inhibition, hits mostly inhibitors; note: potency is the fitted concentration of half-maximal effect
Target sequence (Q27686 whole entry, looked up): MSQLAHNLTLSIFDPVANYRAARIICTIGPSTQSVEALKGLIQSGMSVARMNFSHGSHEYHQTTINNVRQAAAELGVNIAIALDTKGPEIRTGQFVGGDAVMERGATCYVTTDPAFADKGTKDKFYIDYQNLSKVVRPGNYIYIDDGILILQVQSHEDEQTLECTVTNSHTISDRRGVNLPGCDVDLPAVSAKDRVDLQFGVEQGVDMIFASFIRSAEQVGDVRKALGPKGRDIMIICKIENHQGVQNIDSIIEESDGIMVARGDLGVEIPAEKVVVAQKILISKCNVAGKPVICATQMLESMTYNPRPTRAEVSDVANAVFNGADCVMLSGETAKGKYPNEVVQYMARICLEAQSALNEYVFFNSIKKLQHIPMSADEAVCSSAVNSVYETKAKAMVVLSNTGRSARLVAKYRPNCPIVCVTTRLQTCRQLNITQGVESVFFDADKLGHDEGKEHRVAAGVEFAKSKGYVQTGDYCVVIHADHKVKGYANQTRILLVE
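Purified LmPK (0.1 nM) converted ADP (0.1 mM) to ATP with PEP (0.5 mM) in imidazole buffer pH 7.2 with KCl and MgCl2, 1 h at room temperature. ATP was read by Kinase-Glo luminescence; data normalized to uninhibited and no-enzyme controls.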
Vaccinia Venus: inhibitors of vaccinia virus (Venus reporter) | Vaccinia virus Venus reporter expression, fluorescence | Potency, µM (titrated, usually from 36.5 µM), for the others: at the top dose activity change, negative = inhibition, actives largely listed as inhibitors | 0.46% of 330,000 active; calls by dose curve; tested in A549 cells; note: potency is the fitted concentration of half-maximal effect; nearly all actives have a fitted effect of over 30% in size
VACV mCherry inh: vaccinia inhibition (mCherry reporter) | Potency, µM (series often up to 36.5 µM), for the others: top-dose activity change, negative = inhibition, most hits filed as inhibitors | Vaccinia virus mCherry reporter infection, fluorescence | 0.63% of 310,000 active; calls by dose curve; tested in A549 cells; note: potency is the fitted concentration of half-maximal effect; nearly all actives have a fitted effect of over 35% in size
An asterisk follows results filed as active; ! = not active in a repeat. Shown are actives, neighbours in structure and some others; about 5% of the full set was active somewhere. Unless noted, calls come from the whole dose curve; as a rule, active = well fitted curve in the direction sought with a large enough effect; inconclusive = small, poorly fitted or top-dose-only effect, or another doubt; inactive = no such curve, though single readings can be large; an effect the other way counts as inactive or inconclusive. % is set by controls: 0 for no effect and ±100 for the full control effect.

Results for O=C(c1ccccc1)n1ccn(-c2ccccc2)c1=S ?
HCMV inh: -10.4; Tb PYK inh: 5.3%; LmPK inh: -2.1%

What do the screens show for `Cc1ccc(S(=O)(=O)N(CC(=O)Nc2ccccc2-c2ccccc2)c2ccc(C)cc2C)cc1`?
HCMV inh: inconclusive; Tb PYK inh: -4.2%; LmPK inh: -0.5%; Vaccinia Venus: -26.4%; VACV mCherry inh: inconclusive

Results for Cc1ccccc1NC(=O)c1c(NC(=O)C(F)(F)F)sc2c1CCCCC2 ?
HCMV inh: -102.1*; Tb PYK inh: 4.8%; Vaccinia Venus: inconclusive; VACV mCherry inh: inconclusive

How did COc1ccccc1OC1=NS(=O)(=O)c2ccccc21 do in these assays?
HCMV inh: 33.7; Tb PYK inh: -0.2%; LmPK inh: 12.6µM*; Vaccinia Venus: -9.0%; VACV mCherry inh: -5.6%

How did COc1ccc(S(=O)(=O)Oc2ccc3c(c2)O/C(=C\c2cccnc2)C3=O)cc1 do in these assays?
HCMV inh: -109.6*; Tb PYK inh: 2.6%; LmPK inh: 4.0%; Vaccinia Venus: -16.0%; VACV mCherry inh: inactive

How did CCCCCCCCCCCCCC[n+]1ccc(C)cc1 do in these assays?
Tb PYK inh: 4.7%

What do the screens show for `COc1ccc(C(=O)Nc2ccccc2C(=O)NCc2cccnc2)cc1OC`?
HCMV inh: -9.8; Tb PYK inh: 1.9%; LmPK inh: 0.1%; Vaccinia Venus: -9.6%; VACV mCherry inh: -1.1%

What do the screens show for `Cc1cc(=O)oc2cc(OC(=O)c3cncc(Br)c3)ccc12`?
HCMV inh: -103.2*; Tb PYK inh: 5.1%; LmPK inh: 1.1%; Vaccinia Venus: -3.7%; VACV mCherry inh: -11.5%

Results for O=C(Nc1ccccc1N1CCOCC1)C1(c2ccc(Cl)cc2)CCC1 ?
HCMV inh: -66.0*; Tb PYK inh: 2.4%; LmPK inh: -0.4%; Vaccinia Venus: -13.6%; VACV mCherry inh: -0.3%

What do the screens show for `COC(=O)c1ccc(-n2c(C)cc(C(=O)COC(=O)C3=COCCO3)c2C)cc1`?
HCMV inh: -66.1*; Tb PYK inh: -4.0%; Vaccinia Venus: -8.6%; VACV mCherry inh: -19.2%

How did O=C(CSc1nc2sc3c(c2c(=O)[nH]1)CCCC3)Nc1ccccc1F do in these assays?
HCMV inh: -9.8; Tb PYK inh: -1.8%; Vaccinia Venus: -12.6%; VACV mCherry inh: -10.3%

What do the screens show for `CC(=O)c1cccc(OCc2cc(C(=O)N(C)Cc3nccs3)no2)c1`?
HCMV inh: -9.9; Tb PYK inh: 1.3%; Vaccinia Venus: -5.0%; VACV mCherry inh: inactive

What do the screens show for `CCC(=NCCc1c(C)[nH]c2ccc(C)cc12)C1=C(O)CC(c2ccccc2)CC1=O` (stereo unspecified)?
HCMV inh: -76.7*; Tb PYK inh: -0.7%; LmPK inh: 1.7%; Vaccinia Venus: inconclusive; VACV mCherry inh: inconclusive

What do the screens show for `COc1ccc(C(C)(O)c2nc(-c3ccccc3)cs2)cc1` (stereo unspecified)?
HCMV inh: -78.2*; Tb PYK inh: -3.0%; Vaccinia Venus: -27.9%; VACV mCherry inh: -1.6%

Results for CC(C)[C@H](NC(=O)c1ccccc1)C(=O)OCC(=O)N1CCCCCC1 ?
HCMV inh: 2.0; Tb PYK inh: -4.1%; LmPK inh: 0.8%; Vaccinia Venus: -7.4%; VACV mCherry inh: -2.5%

Results for COc1cccc(/C=C/C(=O)N2CCN(c3ccccn3)CC2)c1 ?
HCMV inh: -10.5; Tb PYK inh: 4.7%; LmPK inh: 1.2%

How did CCOC(=O)Cn1nnc2c(sc3nc4c(c(-c5ccc(Cl)cc5)c32)CCC4)c1=O do in these assays?
HCMV inh: -24.6; Tb PYK inh: -1.9%; LmPK inh: -2.2%; Vaccinia Venus: -4.3%

What do the screens show for `Cc1cccc(-n2nnc(C(=O)Nc3ccc(F)cc3)c2N)c1`?
HCMV inh: 113.6; Tb PYK inh: 2.8%; LmPK inh: 1.9%; Vaccinia Venus: -17.4%; VACV mCherry inh: inactive

How did O=C1CN(CC(=O)NC(=O)NCc2ccccc2)CCN1 do in these assays?
HCMV inh: -35.2; Tb PYK inh: -5.3%; LmPK inh: -1.4%; Vaccinia Venus: -13.7%; VACV mCherry inh: inactive

Results for COc1ccc(O)c(C2Nc3ccccc3-n3c(-c4ccccc4)c4c(=O)n(C)c(=O)n(C)c4c32)c1 (stereo unspecified) ?
HCMV inh: inconclusive; Tb PYK inh: -5.1%; Vaccinia Venus: -23.3%; VACV mCherry inh: inconclusive

How did Cc1cccc(N2CCN(S(=O)(=O)c3ccc4c(c3)CC(C)N4C(=O)C3CC3)CC2)c1C (stereo unspecified) do in these assays?
HCMV inh: -61.3*; Tb PYK inh: -3.9%; LmPK inh: 4.8%

Results for O=C(CSc1nc(-c2ccco2)cc(C(F)(F)F)n1)NC1CCCC1 ?
HCMV inh: -68.1*; Tb PYK inh: 0.8%; LmPK inh: 0.8%; Vaccinia Venus: -8.1%; VACV mCherry inh: -24.4%

What do the screens show for `O=S(=O)(Nc1ccc(O)c2ccccc12)c1cccs1`?
HCMV inh: -9.2; Tb PYK inh: -16.4%; LmPK inh: 11.2µM*; Vaccinia Venus: 1.0%; VACV mCherry inh: -8.9%

How did Cc1cccc(OCC(=O)Nc2ccc(N3CCN(C(=O)c4ccco4)CC3)cc2)c1 do in these assays?
HCMV inh: -68.3*; Tb PYK inh: -0.6%; LmPK inh: 3.7%; Vaccinia Venus: inconclusive; VACV mCherry inh: inconclusive

Results for Cn1nccc1NC(=O)Nc1cccc(Cl)c1 ?
HCMV inh: -32.7; Tb PYK inh: -3.2%; LmPK inh: 0.3%; Vaccinia Venus: -3.0%; VACV mCherry inh: inactive

How did CC1=C(C(=O)Nc2ccccc2)C(c2ccco2)NC(=O)N1 (stereo unspecified) do in these assays?
HCMV inh: -97.4*; Tb PYK inh: -3.5%; Vaccinia Venus: 3.0%; VACV mCherry inh: -10.0%

How did COc1ccc(N2CCN(c3ccc(N4C(=O)COCC4=O)cc3[N+](=O)[O-])CC2)cc1 do in these assays?
HCMV inh: -25.4; Tb PYK inh: -5.7%; LmPK inh: 3.5%; Vaccinia Venus: -19.3%; VACV mCherry inh: inactive

Results for Cc1cc(C)c(S(=O)(=O)N2CCN(C(=O)CC(C)n3nc(C)nc3C)CC2)c(C)c1 (stereo unspecified) ?
HCMV inh: -73.7*; Tb PYK inh: -6.1%; Vaccinia Venus: -20.9%; VACV mCherry inh: -3.0%

What do the screens show for `CCCN1C(=O)COc2ccc(-c3n[nH]c(=O)c4ccccc34)cc21`?
HCMV inh: -101.8*; Tb PYK inh: 2.9%; LmPK inh: -2.2%; Vaccinia Venus: -25.7%; VACV mCherry inh: -17.5%

How did O=c1[nH]cnc2c1sc1nc3c(c(-c4ccc(Cl)cc4)c12)CCC3 do in these assays?
HCMV inh: inconclusive; Tb PYK inh: -6.4%; LmPK inh: 1.6%; Vaccinia Venus: 2.82µM*
